Assay results from PubChem BioAssay AID1159580 (chemical genetic matrix, 2015).
“And” between values parts separate entries of the source, which are not always exact repeats. Equal entries are not always repeated. Out of some 5,500 compounds screened, about 2,000 (36%) were called active. About 18% were inconclusive and are not listed. The list shows a part of the results. Unmarked numbers belong to inactive results. Cut-off read from the data, not from the text of the source: active = normalized growth mostly below about 0.91 (no sharp cut-off); inconclusive = no clear call, values can overlap the other calls; inactive = mostly above about 0.92.

Assay: chemical genetic growth profiling, strain panel (AID 1159580);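 note: tested at 20 µM; growth read once vehicle control cultures reached saturation at 30 °C; 1 = growth at the plate median or of vehicle wells; lower values mean less growth of the strain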
Settings: S. cerevisiae deletion strains, growth OD

CC1(C)C2CC[C@]3(C)C(C(=O)C=C4[C@@H]5C[C@@](C)(C(=O)O)CC[C@]5(C)CC[C@]43C)[C@@]2(C)CC[C@@H]1O (stereo not given in full)
normalized growth (locus YAL013W, strain DEP1, hits give low values): 1.02
normalized growth (locus YAL021C, strain ccr4, hits give low values): 1.02
normalized growth (locus YAL026C, strain drs2, hits give low values): 0.999
normalized growth (locus YAL030W, strain snc1, hits give low values): 1
normalized growth (locus YBL061C, strain skt5, hits give low values): 1.02
normalized growth (locus YBR009C, strain hhf1, hits give low values): 0.93
normalized growth (locus YBR021W, strain FUR4, hits give low values): 0.961
normalized growth (locus YBR023C, strain chs3, hits give low values): 1.02
normalized growth (locus YBR171W, strain sec66, hits give low values): 1
normalized growth (locus YBR229C, strain ROT2, hits give low values): 1.06
normalized growth (locus YBR231C, strain swc5, hits give low values): 1.08
normalized growth (locus YBR279W, strain paf1, hits give low values): 1.03
normalized growth (locus YCL011C, strain gbp2, hits give low values): 0.988
normalized growth (locus YCL016C, strain dcc1, hits give low values): 1.03
normalized growth (locus YCL029C, strain bik1, hits give low values): 0.956
normalized growth (locus YCL069W, strain vba3, hits give low values): 1
normalized growth (locus YCR088W, strain abp1, hits give low values): 1.02
normalized growth (locus YDL005C, strain med2, hits give low values): 1.01
normalized growth (locus YDL035C, strain GPR1, hits give low values): 0.873
normalized growth (locus YDL040C, strain nat1, hits give low values): 1.03
normalized growth (locus YDL074C, strain BRE1, hits give low values): 1.02
normalized growth (locus YDL101C, strain DUN1, hits give low values): 1.02
normalized growth (locus YDL185W, strain tfp1, hits give low values): 1.04
normalized growth (locus YDL192W, strain arf1, hits give low values): 0.996
normalized growth (locus YDR001C, strain nth1, hits give low values): 1.01
normalized growth (locus YDR069C, strain doa4, hits give low values): 1
normalized growth (locus YDR101C, strain arx1, hits give low values): 0.98
normalized growth (locus YDR137W, strain rgp1, hits give low values): 0.879
normalized growth (locus YDR159W, strain sac3, hits give low values): 0.908
normalized growth (locus YDR162C, strain NBP2, hits give low values): 0.986
normalized growth (locus YDR195W, strain ref2): 1.07
normalized growth (locus YDR297W, strain sur2, hits give low values): 0.978
normalized growth (locus YDR318W, strain mcm21, hits give low values): 0.997
normalized growth (locus YDR334W, strain swr1, hits give low values): 0.964
normalized growth (locus YDR335W, strain msn5, hits give low values): 1.01
normalized growth (locus YDR388W, hits give low values): 1.01
normalized growth (locus YDR392W, strain spt3, hits give low values): 1.02
normalized growth (locus YDR502C, strain sam2, hits give low values): 0.968
normalized growth (locus YEL003W, strain gim4, hits give low values): 0.932
normalized growth (locus YEL037C, strain rad23, hits give low values): 1
normalized growth (locus YEL061C, strain CIN8 (second series), hits give low values): 1.01
normalized growth (locus YER015W, strain faa2, hits give low values): 1.02
normalized growth (locus YER016W, strain bim1, hits give low values): 1.01
normalized growth (locus YER110C, hits give low values): 1.04
normalized growth (locus YER111C, strain swi4, hits give low values): 1.03
normalized growth (locus YER155C, strain BEM2 (second series), hits give low values): 1.13
normalized growth (locus YER155C, strain BEM2, hits give low values): 1.06
normalized growth (locus YER167W, strain BCK2, hits give low values): 1.07
normalized growth (locus YFR010W, strain ubp6, hits give low values): 0.943
normalized growth (locus YGL078C, strain dbp3, hits give low values): 0.907 (active)
normalized growth (locus YGL086W, strain mad1, hits give low values): 1.01
normalized growth (locus YGL167C, strain pmr1, hits give low values): 0.996
normalized growth (locus YGL173C, strain kem1, hits give low values): 0.876 (active)
normalized growth (locus YGL227W, strain vid30, hits give low values): 1.02
normalized growth (locus YGL240W, strain doc1, hits give low values): 0.986
normalized growth (locus YGL248W, strain PDE1, hits give low values): 0.985
normalized growth (locus YGL253W, strain hxk2, hits give low values): 1.02
normalized growth (locus YGR078C, strain PAC10, hits give low values): 1.02
normalized growth (locus YGR135W, strain pre9, hits give low values): 0.981
normalized growth (locus YGR252W, strain gcn5, hits give low values): 0.833
normalized growth (locus YHR013C, strain ard1, hits give low values): 1.1
normalized growth (locus YHR027C, strain rpn1, hits give low values): 0.956
normalized growth (locus YHR030C, strain SLT2, hits give low values): 1.07 and 0.991
normalized growth (locus YHR079C, strain IRE1 (second series), hits give low values): 1.02
normalized growth (locus YHR079C, strain IRE1, hits give low values): 0.973
normalized growth (locus YHR094C, strain hxt1, hits give low values): 1.03
normalized growth (locus YHR129C, strain ARP1, hits give low values): 1.07
normalized growth (locus YHR142W, strain chs7, hits give low values): 1.01
normalized growth (locus YHR200W, strain rpn10, hits give low values): 1.03
normalized growth (locus YIL066C, strain RNR3, hits give low values): 1.03
normalized growth (locus YIL073C, strain SPO22, hits give low values): 0.956
normalized growth (locus YIL125W, strain kgd1, hits give low values): 1.01
normalized growth (locus YIR030C, strain dcg1, hits give low values): 1.01
normalized growth (locus YJL092W, strain hpr5, hits give low values): 1.02
normalized growth (locus YJL095W, strain BCK1 (second series), hits give low values): 1.02
normalized growth (locus YJL095W, strain BCK1, hits give low values): 0.971 and 0.979
normalized growth (locus YJL115W, strain asf1, hits give low values): 1.01
normalized growth (locus YJL129C, strain trk1, hits give low values): 1.04
normalized growth (locus YJL134W, strain LCB3, hits give low values): 1.05
normalized growth (locus YJL154C, strain vps35, hits give low values): 1.01
normalized growth (locus YJL164C, strain tpk1, hits give low values): 0.946
normalized growth (locus YJL166W, strain qcr8, hits give low values): 0.974
normalized growth (locus YJL168C, strain set2, hits give low values): 1.03
normalized growth (locus YJL187C, strain SWE1 (second series), hits give low values): 1
normalized growth (locus YJR043C, strain POL32, hits give low values): 0.99
normalized growth (locus YJR066W, strain TOR1, hits give low values): 0.953
normalized growth (locus YJR075W, strain HOC1, hits give low values): 1.04
normalized growth (locus YKL009W, strain mrt4, hits give low values): 0.864 (active)
normalized growth (locus YKL068W, hits give low values): 1.08 [resistant] (active)
normalized growth (locus YKL085W, strain MDH1 (second series), hits give low values): 1.07 [resistant] (active)
normalized growth (locus YKL085W, strain MDH1, hits give low values): 1.07 [resistant] (active)
normalized growth (locus YKL160W, strain elf1, hits give low values): 1.01
normalized growth (locus YKL190W, strain CNB1, hits give low values): 1.08
normalized growth (locus YKR001C, strain vps1, hits give low values): 0.992
normalized growth (locus YKR026C, strain gcn3, hits give low values): 1.02
normalized growth (locus YKR091W, strain srl3, hits give low values): 1.01
normalized growth (locus YLL001W, strain dnm1, hits give low values): 0.952
normalized growth (locus YLL026W, hits give low values): 1.01
normalized growth (locus YLL041C, strain sdh2, hits give low values): 1.03
normalized growth (locus YLR027C, strain aat2, hits give low values): 1
normalized growth (locus YLR039C, strain RIC1, hits give low values): 1.03
normalized growth (locus YLR058C, strain SHM2, hits give low values): 1.01
normalized growth (locus YLR102C, strain apc9, hits give low values): 1.03
normalized growth (locus YLR113W, strain HOG1, hits give low values): 0.974
normalized growth (locus YLR221C, strain rsa3, hits give low values): 0.918
normalized growth (locus YLR258W, strain gsy2, hits give low values): 1
normalized growth (locus YLR262C, strain YPT6 (second series), hits give low values): 0.88
normalized growth (locus YLR262C, strain YPT6, hits give low values): 0.933
normalized growth (locus YLR268W, strain sec22, hits give low values): 0.953
normalized growth (locus YLR320W, strain mms22, hits give low values): 0.941
normalized growth (locus YLR330W, strain CHS5, hits give low values): 1.06
normalized growth (locus YLR342W, strain FKS1 (second series), hits give low values): 0.977
normalized growth (locus YLR342W, strain FKS1, hits give low values): 0.961
normalized growth (locus YLR357W, strain rsc2, hits give low values): 1.08
normalized growth (locus YLR370C, strain arc18, hits give low values): 1.04
normalized growth (locus YLR371W, strain rom2, hits give low values): 1.04
normalized growth (locus YLR384C, strain iki3, hits give low values): 1.03
normalized growth (locus YLR418C, strain cdc73, hits give low values): 0.991
normalized growth (locus YML016C, strain PPZ1, hits give low values): 1.05
normalized growth (locus YML032C, strain rad52, hits give low values): 0.973
normalized growth (locus YML120C, strain ndi1, hits give low values): 0.933
normalized growth (locus YML124C, strain tub3, hits give low values): 1.03
normalized growth (locus YMR058W, strain fet3, hits give low values): 0.983
normalized growth (locus YMR078C, strain ctf18, hits give low values): 1.04
normalized growth (locus YMR125W, strain sto1, hits give low values): 1.12 [resistant] (active)
normalized growth (locus YMR129W, hits give low values): 1.02
normalized growth (locus YMR205C, strain PFK2, hits give low values): 0.99
normalized growth (locus YMR223W, strain ubp8, hits give low values): 0.978
normalized growth (locus YMR231W, strain pep5, hits give low values): 0.99
normalized growth (locus YMR307W, strain GAS1, hits give low values): 0.902
normalized growth (locus YNL067W, strain RPL9B, hits give low values): 0.987
normalized growth (locus YNL071W, strain lat1, hits give low values): 0.996
normalized growth (locus YNL128W, strain TEP1, hits give low values): 1.05
normalized growth (locus YNL153C, strain GIM3, hits give low values): 0.982
normalized growth (locus YNL183C, strain NPR1, hits give low values): 0.933
normalized growth (locus YNL209W, strain ssb2, hits give low values): 1.03
normalized growth (locus YNL233W, strain BNI4, hits give low values): 0.992
normalized growth (locus YNL248C, strain rpa49, hits give low values): 1.01
normalized growth (locus YNL250W, strain rad50, hits give low values): 0.998
normalized growth (locus YNL271C, strain bni1, hits give low values): 0.994
normalized growth (locus YNL298W, strain CLA4, hits give low values): 0.942
normalized growth (locus YNL307C, strain MCK1, hits give low values): 1.03
normalized growth (locus YNL322C, strain KRE1 (second series), hits give low values): 0.982
normalized growth (locus YNL322C, strain KRE1, hits give low values): 1.05
normalized growth (locus YNR049C, strain mso1, hits give low values): 1.03
normalized growth (locus YNR052C, strain pop2, hits give low values): 0.955
normalized growth (locus YOL006C, strain TOP1, hits give low values): 0.968
normalized growth (locus YOL012C, strain htz1): 1.55
normalized growth (locus YOL147C, strain pex11, hits give low values): 1.03
normalized growth (locus YOR001W, strain rrp6, hits give low values): 0.886 (active)
normalized growth (locus YOR061W, strain CKA2, hits give low values): 1.04
normalized growth (locus YOR069W, strain VPS5, hits give low values): 1.05
normalized growth (locus YOR070C, strain gyp1, hits give low values): 1.01
normalized growth (locus YOR080W, strain dia2, hits give low values): 1
normalized growth (locus YOR083W, strain WHI5, hits give low values): 0.922
normalized growth (locus YOR106W, strain vam3, hits give low values): 0.925
normalized growth (locus YOR136W, strain idh2, hits give low values): 1.01
normalized growth (locus YOR144C, strain elg1, hits give low values): 1.02
normalized growth (locus YOR184W, strain ser1, hits give low values): 0.857 (active)
normalized growth (locus YOR231W, strain MKK1, hits give low values): 0.966
normalized growth (locus YOR265W, strain rbl2, hits give low values): 1
normalized growth (locus YOR270C, strain vph1, hits give low values): 0.918
normalized growth (locus YOR290C, strain snf2, hits give low values): 0.989
normalized growth (locus YOR316C, strain cot1, hits give low values): 1.03
normalized growth (locus YPL051W, strain arl3, hits give low values): 1.02
normalized growth (locus YPL055C, strain LGE1, hits give low values): 1.06
normalized growth (locus YPL078C, strain atp4, hits give low values): 1.02
normalized growth (locus YPL106C, strain sse1, hits give low values): 1.13
normalized growth (locus YPL240C, strain hsp82, hits give low values): 1.01
normalized growth (locus YPL256C, strain CLN2, hits give low values): 1.05
normalized growth (locus YPR119W, strain clb2, hits give low values): 1.03
normalized growth (locus YPR141C, strain kar3, hits give low values): 1.05
normalized growth (locus YPR163C, strain tif3, hits give low values): 1.03
normalized growth (locus YPR167C, strain met16, hits give low values): 1.02
normalized growth (strain wtn01, hits give low values): 0.966
